# AHR activator: activators of human aryl hydrocarbon receptor | P35869 | AHR-responsive luciferase reporter cells, luminescence | activation, % at 5 µM | 320,000 tested, 2.5% active | AID 2796; in the data active = activation above about 47%
# Target sequence (P35869 whole entry, looked up): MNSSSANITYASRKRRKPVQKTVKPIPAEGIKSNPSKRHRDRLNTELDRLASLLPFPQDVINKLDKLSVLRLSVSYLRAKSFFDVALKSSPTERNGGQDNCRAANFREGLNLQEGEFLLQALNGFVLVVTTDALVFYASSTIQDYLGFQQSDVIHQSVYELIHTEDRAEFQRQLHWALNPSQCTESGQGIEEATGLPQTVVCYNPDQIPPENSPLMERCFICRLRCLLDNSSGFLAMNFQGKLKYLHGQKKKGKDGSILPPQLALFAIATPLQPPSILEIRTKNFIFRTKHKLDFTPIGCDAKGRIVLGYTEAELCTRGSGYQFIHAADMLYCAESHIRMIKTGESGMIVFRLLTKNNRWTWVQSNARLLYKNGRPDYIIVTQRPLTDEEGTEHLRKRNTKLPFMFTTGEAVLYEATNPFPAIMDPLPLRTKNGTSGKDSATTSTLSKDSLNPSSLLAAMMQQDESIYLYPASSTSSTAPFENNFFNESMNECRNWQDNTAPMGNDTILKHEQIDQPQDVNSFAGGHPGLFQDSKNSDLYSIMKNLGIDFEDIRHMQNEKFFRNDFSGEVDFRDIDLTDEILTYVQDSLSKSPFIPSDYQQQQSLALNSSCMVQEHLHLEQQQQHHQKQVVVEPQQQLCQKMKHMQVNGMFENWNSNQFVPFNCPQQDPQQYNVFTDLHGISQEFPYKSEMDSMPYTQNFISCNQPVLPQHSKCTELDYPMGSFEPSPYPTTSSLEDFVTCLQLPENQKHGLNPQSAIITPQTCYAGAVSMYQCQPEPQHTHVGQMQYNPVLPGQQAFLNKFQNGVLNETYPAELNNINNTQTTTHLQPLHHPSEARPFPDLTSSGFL
# Mot1-301 SUMO: blocks SUMOylation pathway, rescuing yeast Mot1-301 growth | AID 2716 | 320,000 tested, 1% active | S. cerevisiae Mot1-301 growth rescue, ATP luminescence, 38.5C; percent above DMSO median, 100 means doubled | growth rescue, % at 18.8 µM;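 active = every valid replicate shows activation above 250% relative to neutral control wells; inactive = the rest, any valid replicate at or below 250%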
# NR3A LBD binder: NR3A (human) ligand-binding domain modulation; NR3A LBD differential scanning fluorimetry, Tm shift; 0% = protein alone, 100% = glycine-bound protein; AID 1259313; 340,000 tested, 2.5% active; Tm shift relative to glycine control, % at 25 µM;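 active = melting temperature shift of at least 10% of the positive control shift, at one fixed dose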
# AI-2 QS mod: modulates the Vibrio harveyi AI-2 quorum sensing system; Vibrio harveyi JMH597 AI-2 luminescence/OD600 ratio, 9 h; hits give low values; strain lacks LuxN and CqsS sensors; 0 = neutral-control median; activity change, % at 7.5 µM; 300,000 tested, 0.4% active; in the data active = activity change below about -75%, passing the limit was not always enough;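 also: luminescence divided by OD600 gain over 9 h not by final OD600 alone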
# NTR1 agonist: NTR1 (human) agonism. P30989. NTR1-U2OS beta-arrestin-GFP spot imaging, agonist mode. activation, % at 20 µM. 330,000 tested, 0.17% active;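 active = activation at or above 40% of the spot to cytoplasm intensity ratio, with at least 20 cells analyzed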
# Cardio protect: modulators protecting cardiomyocytes from myocardial damage | H9c2 cardiomyocytes, H2O2 injury protection, ATPLite, 2 h | protection from H2O2 cell death, % at 20 µM | 360,000 tested, 0.63% active;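 active = compounds giving at least 50% protection of heart cells from peroxide-induced death in the single-dose screen, raw or plate-pattern-corrected value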
# Hits are given with their value; 0 = inactive; - = no result shown. The list is not random: actives were taken first. Their share in the collection is about 6.2%.
SMILES,AHR activator,Mot1-301 SUMO,NR3A LBD binder,AI-2 QS mod,NTR1 agonist,Cardio protect
O=C(NCCCn1ccnc1)c1cccc(Cl)c1,0,0,0,0,0,0
CCOc1ccc(N(CC(=O)Nc2ccc(C)c(C)c2)S(C)(=O)=O)cc1,52,0,0,0,0,0
C[C@H](NC(=O)c1nc[nH]c1C(=O)NCc1ccc(CNC(=O)OC(C)(C)C)cc1)c1ccccc1,0,0,0,-,0,0
COc1ccc(N/N=C(/C)c2cnnc(-c3ccccc3)n2)cc1,0,0,13,0,0,0
O=C(/C=C/Nc1cccc([N+](=O)[O-])c1)c1cccs1,0,0,0,0,0,0
Cn1c(-c2ccc3c(c2)OCO3)cnc1NCc1ccccc1,0,0,0,0,0,0
COc1ccc(/C=N/NC(=O)c2cccc(NC(=O)c3ccc(Cl)cc3)c2)c(OC)c1,0,0,11,0,0,0
Cc1ccc(C)c(NC(=S)NC(NC(=O)Cc2ccccc2)C(Cl)(Cl)Cl)c1 (stereo unspecified),0,0,20,0,0,0
N#CCC(=O)N/N=C/c1cn(Cc2ccc(Cl)cc2Cl)c2ccccc12,0,0,24,0,0,0
Cc1ccccc1Nc1nc(Nc2ccccc2C)nc(SC2=NCCS2)n1,0,0,0,0,0,0
CNC(=O)C1Cc2c(-c3ccccc3Oc3ccccc3)ccnc2O1 (stereo unspecified),-,-,-,-,-,0
CCOC(=O)c1c(S(=O)(=O)NCC(=O)N2CCN(c3ccc(F)cc3)CC2)c(C)n(C)c1C,0,0,0,0,0,0
CC1CCN(CC(=O)n2c3c(c4ccccc42)CCCC3)CC1,50,0,0,0,0,0
c1ccc2[nH]c(CSc3nnc(-c4ccncc4)o3)nc2c1,0,0,0,0,0,0
Nc1c(C(=O)CSc2nc3ccccc3o2)c(=O)[nH]c(=O)n1C1CC1,0,0,0,-,0,0
CCCCP(=O)(CCCC)c1ccccc1C(=O)O,0,0,12.2,0,0,-
O=C(Nc1cccc(C(=O)N2CCCCC2)c1)c1ccccc1Br,0,0,0,0,0,0
CCc1ccc2c(c1)NC(=O)C2(C)Cc1ccc(C(F)(F)F)nc1 (stereo unspecified),-,-,-,-,-,0
CC1=C(C(=O)N2CCCC(N3CCN(c4ccccc4F)CC3)C2)OCCO1 (stereo unspecified),0,0,0,0,0,0
CN(C)S(=O)(=O)c1ccc(NC(=O)Cc2ccc(S(=O)(=O)N3CCOCC3)s2)cc1,0,0,0,0,0,0
COc1ccc(NC(=O)Nc2nnc(C(C)(C)C)s2)cc1,0,0,0,0,0,0
Cc1ccc(/C=N/Nc2cccc3cccnc23)c(O)c1,60,0,10,0,0,0
O=C(Nc1cccs1)Nc1ccccc1Br,57,0,0,0,0,0
OCCNc1nc(Nc2cccc(O)c2)nc2ccccc12,0,0,0,0,0,0
O=S(=O)(Nc1ccccn1)c1cccc(S(=O)(=O)c2ccc(Br)cc2)c1,0,0,14,0,0,0
SMILES,AHR activator,Mot1-301 SUMO,NR3A LBD binder,AI-2 QS mod,NTR1 agonist,Cardio protect
Cn1cc(C(=O)N/N=C/c2ccc([N+](=O)[O-])cc2)c2ccccc21,0,0,28,0,0,0
CSc1ncc(Cl)c(C(=O)Nc2cccc(C)c2)n1,62,0,0,0,0,0
Cn1c(=O)c2cc(NC(=S)NCc3ccccc3F)ccc2n1C,-,-,-,-,-,0
Oc1ccc(C=NNc2ccccn2)c(O)c1,-,-,0,-,-,0
O=C(Nc1ccc(Oc2ncnc3cc(Cl)ccc23)nc1)Nc1cccc(C(F)(F)F)c1,0,0,98,0,0,0
Oc1ccc(NC(=S)Nc2ccccc2)cc1,0,0,0,0,0,0
COc1ccc(NS(=O)(=O)N2CCCCC2)cc1,-,-,0,-,-,0
Cc1cccc(NC(=S)NCC23C=CC(O2)C2C(=O)N(c4ccc(Cl)cc4)C(=O)C23)c1 (stereo unspecified),0,0,11.8,0,0,0
CC(C)C1CC(C(=O)Nc2ccccc2)C(=O)O1 (stereo unspecified),0,0,0,0,0,0
NS(=O)(=O)c1ccc(CNC(=S)Nc2ccc(Cl)c(Cl)c2)cc1,0,0,12,0,0,0
Cc1ccc(NC(=O)COc2ncnc3sccc23)cc1S(=O)(=O)N(C)C,0,0,0,-78,0,0
COc1ccc(NCc2cc3cc(OC)ccc3[nH]c2=O)cc1,0,0,0,0,0,99.0
CNC(=O)Cn1c(C)cc(=O)c2cccc(C)c21,0,0,0,0,0,0
O=C(Nc1ccc(NC(=O)C2CC2)cc1)c1cccs1,0,0,17.0,0,0,0
O=c1oc2ccccc2c(Nc2ccc3ccccc3c2)c1[N+](=O)[O-],64.6,0,0,0,0,0
CC[C@]12C(=O)N(C)C[C@H]([C@@H]3C(=O)N(C)C(=O)[C@@H]31)N2C(=O)c1ccc(Cl)cc1,-,-,0,-,-,0
O=C(Nc1ccc(OC(F)F)cc1)Nc1cccc(C(F)(F)F)c1,0,0,39,0,0,0
O=c1c(O)c(-c2ccccc2)oc2cc(O)cc(O)c12,0,-,11,-,0,0
COc1cc(C(=O)NCCCNc2nc3cc(C)cc(C)c3cc2C#N)cc(OC)c1OC,0,0,0,0,0,81
CCN1Cc2c(/C=C/c3ccccc3)nc3ccc(OC)cc3c2N(c2cccc(Cl)c2)C1,65,0,0,0,0,0
CS(=O)(=O)c1ccc2nc(NC(=O)Nc3ccc(Cl)cc3)sc2c1,0,0,27.6,0,0,0
Nc1cc2[nH]c(=O)c3ccccc3c2cc1[N+](=O)[O-],-,-,0,-,-,81
COc1ccc(/C=C2/SC(=O)N(CC(O)Cn3c4ccccc4c4ccccc43)C2=O)cc1 (stereo unspecified),0,0,13,0,0,0
CCC(=O)N1CCC(C)(C(=O)NCc2ccc(F)cc2)C1 (stereo unspecified),-,-,-,-,-,0
C=CCc1cccc(/C=N/NC(=O)CNc2cccc3ccccc23)c1O,0,0,30,0,0,0
SMILES,AHR activator,Mot1-301 SUMO,NR3A LBD binder,AI-2 QS mod,NTR1 agonist,Cardio protect
NS(=O)(=O)c1ccc(NC(=S)NC2CC2)cc1,0,691.4,0,0,0,0
Cc1occc1C(=O)N=Nc1c(O)[nH]c2ccc(Br)cc12,0,0,-,0,0,-
O=C(N/N=C/c1cccc(Oc2ccccc2)c1)c1cc[n+]([O-])cc1,0,0,0,0,0,0
CSCCC(NC(=O)c1ccco1)C(=O)N1CCN(c2ccccc2O)CC1 (stereo unspecified),0,0,0,-,-,0
O=C(CC(=O)Nc1cccc(Cl)c1Cl)Nc1cccc(Cl)c1Cl,0,0,0,0,0,0
Cc1[nH]c2c(C)cccc2c1CCNS(=O)(=O)c1cccc([N+](=O)[O-])c1,0,0,30.2,0,0,0
CCOC(=O)C1(C)CCCCCN1C(=O)c1ccc(C(=O)OC)cc1 (stereo unspecified),-,-,-,-,-,0

# Screens from PubChem BioAssay.
